# Compound activity from PubChem BioAssay.
# Rows were chosen to be rich in hits. Some 22% of all compounds tested hit in one or more screens of this group.
# CYP2C9 act – CYP2C9 (human) activation | 96,000 tested, 1.4% active | AID 1024 | activation factor at 5 µM | recombinant CYP2C9, luciferin-H conversion, luminescence; stronger effect = higher value; factor 1 = untreated enzyme, 0 = blocked | P11712;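 active = activation factor of 2 or more for CYP2C9 at a 5 µM dose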;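 also: 0 = sulfaphenazole-blocked wells and 1 = vehicle-only wells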
# CYP2C9 inh – human CYP2C9 inhibition. P11712. CYP2C9 Supersomes, luciferin-H conversion, luminescence. inhibition, % at 5 µM. 96,000 tested, 20% active. AID 777;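 active = blocking of liver enzyme CYP2C9 beyond about 50% at 5 µM, limit read from the data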
# CYP2C19 activ – activators of human cytochrome P450 2C19 | P33261 | activation factor at 5 µM | 96,000 tested, under 10 active | recombinant CYP2C19, luciferin-H EGE luminescence; stronger effect = higher value; 0 = fully inhibited enzyme, 1 = untreated enzyme;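 active = activation factor of at least 2 at 5 µM in the primary screen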;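 also: 0 = wells with 2.5 mM tranylcypromine and 1 = vehicle-only wells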
# Target sequence (P33261 whole entry, looked up): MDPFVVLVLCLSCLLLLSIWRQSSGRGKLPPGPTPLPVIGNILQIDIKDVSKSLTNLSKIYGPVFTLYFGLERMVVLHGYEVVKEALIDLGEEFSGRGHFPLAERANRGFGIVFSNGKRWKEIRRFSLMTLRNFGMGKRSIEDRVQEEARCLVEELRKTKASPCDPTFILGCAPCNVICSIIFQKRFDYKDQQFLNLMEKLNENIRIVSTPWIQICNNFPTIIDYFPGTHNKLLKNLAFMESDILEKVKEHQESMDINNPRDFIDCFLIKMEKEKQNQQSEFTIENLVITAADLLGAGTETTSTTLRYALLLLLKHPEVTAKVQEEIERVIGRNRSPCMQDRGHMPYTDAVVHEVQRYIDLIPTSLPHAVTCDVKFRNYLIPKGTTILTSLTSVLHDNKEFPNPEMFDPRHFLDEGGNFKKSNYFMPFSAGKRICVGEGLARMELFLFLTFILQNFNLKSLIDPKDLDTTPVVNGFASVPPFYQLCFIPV
# CYP2C19 inh – human CYP2C19 inhibition; P33261; CYP2C19 Supersomes, luciferin-H EGE luminescence, 30 min; inhibition, % at 5 µM; 96,000 tested, 21% active;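 active = CYP2C19 inhibition above a set limit at 5 µM in the primary screen, cut at about 50% in these data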;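 also: plate controls were negative control wells for no effect and 2.5 mM tranylcypromine positive control for full effect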
# Measles CPE – protection of cells from measles virus; AID 841; Measles virus-infected cells, CPE protection, absorbance; protection (pct of control), % at 4 µM; 140,000 tested, 1.5% active; in the data active = protection mostly above about 24%, no sharp cut-off; inactive = mostly below about 26%
# The depositor's hits bear a star; nt = no result given.
SMILES,CYP2C9 act,CYP2C9 inh,CYP2C19 activ,CYP2C19 inh,Measles CPE
CC1(C)N=C(SCC(=O)Nc2ccc(Cl)cc2)C(c2ccccc2)=N1,0.3,68*,0.2,77*,30
COc1ccc(C(=O)NCc2cn3ccsc3n2)cc1OC,1.1,-14,1.1,-13,5
O=C1c2ccccc2C(=O)N1CN(C(=O)c1ccccc1[N+](=O)[O-])c1ccc(F)cc1,nt,nt,nt,nt,6
CC(C)(C)n1nnnc1C(c1cccs1)N(Cc1cccnc1)Cc1ccccc1Cl (centres undefined),0.1,92*,0,96*,6
CSCCC(/C(O)=C(\C#N)c1nc2ccccc2[nH]1)N1C(=O)c2ccccc2C1=O (centres undefined),0,95*,0,99*,5
O=C(CN1C(=O)CSC1=O)Nc1ccc(C(=O)O)cc1,1.1,-6,0.8,25,102*
Cc1cccc(NC(=O)Cn2c(=O)n(Cc3ccco3)c(=N)c3c4c(sc32)COC(C)(C)C4)c1,0.4,61*,0.4,59*,3
COC(=O)c1cc(NC(=O)Nc2ccccc2)ccc1Cl,nt,nt,nt,nt,6
Cc1ccc(C(C)C)c(OCCCN2C(=O)NC(C)(C)C2=O)c1,0.5,54*,0.1,90*,8
COc1ccc(NC(=O)C2CCCN(S(=O)(=O)c3ccc(C)cc3)C2)cc1OC (centres undefined),nt,nt,nt,nt,2
C(=N\N1CCN(C2c3ccccc3-c3ccccc32)CC1)/c1ccccn1,0.7,27,0.9,7,0
O=C(Nc1ccc(Cn2cccn2)cc1)c1ccc(COc2ccc(Br)cc2)cc1,0.8,17,1,-1,18
COc1cccc(NC(=S)NC2CC(C)(C)NC(C)(C)C2)c1,nt,nt,nt,nt,36
COc1ccccc1C(CCNS(=O)(=O)c1ccc(C)cc1)c1ccco1 (centres undefined),nt,nt,nt,nt,16
Cc1ccc(S(=O)(=O)N2CCN(C(=O)Cc3ccc4c(c3)OCCO4)CC2)cc1C,nt,nt,nt,nt,13
CC(C)c1ccc(-c2nc(N3CCOCC3)[nH]c(=O)c2C#N)cc1,0.9,11,0.9,8,4
Cc1cc(NC(=O)CN2CCN(c3ncccn3)CC2)no1,1,1,1.1,-10,1
CCCn1c(=O)c2ccccc2n2c(SCC(=O)c3ccc(CC)cc3)nnc12,0.8,22,0.9,6,13
Cc1ccc(NC(=O)CC2S/C(=N/N=C/c3c[nH]c4ccccc34)NC2=O)cc1 (centres undefined),nt,nt,nt,nt,13
Brc1ccc(-c2noc(COc3ccc4c(c3)CCC4)n2)o1,0.4,64*,0.8,20,9
CCOCCCNS(=O)(=O)c1ccc(NC(=O)N2c3ccccc3Sc3ccccc32)cc1,0.1,92*,0.5,46,2
Cc1ccc(C(=O)OCC(=O)NCc2ccco2)cc1,0.6,38,0.9,6,12
O=C(C1CC1)N1CCc2cc(S(=O)(=O)NCC3COc4ccccc4O3)ccc21 (centres undefined),0.5,52*,0.3,72*,3
COc1cccc(C2C(C(N)=O)=C(C)Nc3nc(-c4ccccc4Cl)nn32)c1 (centres undefined),0.7,34,0.4,60*,0
Cc1cc(C(=O)OCC(=O)NCCc2ccccc2)c(C)o1,0.1,88*,0.2,76*,7
SMILES,CYP2C9 act,CYP2C9 inh,CYP2C19 activ,CYP2C19 inh,Measles CPE
CCc1nc2ccccc2c(C(=O)OCc2nnc(-c3ccccc3)o2)c1C,0.4,61*,0.3,68*,3
O=C(O)CCCNC(=O)c1cccc(C(=O)NCCCC(=O)O)n1,nt,nt,nt,nt,11
CCCn1nnc(NC(=O)c2ccc(-c3ccccc3)cc2)n1,0.9,7,0.8,25,0
COC(=O)c1cc(Br)c(=O)n(CCc2ccc(F)cc2)c1,0.4,56*,0.1,94*,5
O=c1sc2ccccc2n1COc1ccccc1,0.4,59*,0.1,89*,nt
CC(=O)c1c(C)[nH]c(C(=O)CSc2nnc(-c3ccccc3)o2)c1C,0.7,28,0.4,57*,11
Cn1cccc1Cc1nnc(SCC(=O)Nc2ccc(Cl)cc2)n1-c1ccc(F)cc1,0.4,58*,0.5,54*,8
CCN(CCCNC(=O)c1c(C)cc(=O)oc1C)c1ccccc1,0.2,83*,0,98*,6
CCOC(=O)N(NC(=O)C(O)(CC(C)C)CC(C)C)c1ccccc1,nt,nt,nt,nt,15
CCOC(=O)/C(C)=C1\NC(C)(C)Cc2ccccc21,nt,nt,nt,nt,5
CCc1ccccc1N(CC)C(=O)CCc1nc(-c2ccc(C)cc2)no1,0.5,55*,0.7,27,7
O=C(CS(=O)CC(=O)N(CC(=O)NC1CCCC1)C1CCCC1)Nc1ccc(F)cc1 (centres undefined),1,0,1.1,-14,3
Cc1cc(-c2n[nH]c(=S)n2CC(C)C)cs1,nt,nt,nt,nt,13
CCOC(=O)C1=C(c2ccccc2)OC(N)=C(C#N)C1C1CCCCC1 (centres undefined),0.6,37,0.8,18,3
CCOc1cccc2c1OC(c1cc(OC)c(OC)c(OC)c1)N1N=C(c3ccc(C)o3)CC21 (centres undefined),nt,nt,nt,nt,5
CCCN1Cc2cccc(C(=O)Nc3ccc4c(c3)OCCO4)c2C1=O,0.1,92*,0.2,81*,28
COc1ccccc1C1CC(c2ccc(C)cc2)Nc2ncnn21 (centres undefined),0.7,31,0.1,88*,nt
Cc1ccccc1NC(=S)NCCc1c[nH]c2ccccc12,nt,nt,nt,nt,16
COc1ccc(-c2nc(-c3cccc(C)c3)[nH]c(=O)c2C#N)cc1,0.5,52*,1.1,-12,8
Cc1ccc2[nH]c(=O)c(N3CCOCC3)c(-c3ccccc3)c2c1,1.1,-11,1.1,-7,78*
O=C(Nc1ccc(N2CCN(C(=O)c3ccco3)CC2)cc1)C(c1ccccc1)c1ccccc1,0.4,61*,0.1,86*,6
COCC(C)NS(=O)(=O)c1ccc(OC)cc1 (centres undefined),1.2,-21,0.4,61*,4
CCOc1ccc(C(=O)NCCn2cc(SCC(=O)Nc3cc(C)on3)c3ccccc32)cc1,0.4,57*,0.7,28,3
CSc1nc2ccc(NS(=O)(=O)c3cccc(Cl)c3Cl)cc2s1,nt,nt,nt,nt,2
Nc1c(S(=O)(=O)c2cccs2)c2nc3ccccc3nc2n1Cc1ccc2c(c1)OCO2,0.1,91*,0.6,42,4
Cn1c(=O)c2c(nc(CN3CCN(C(=O)c4ccco4)CC3)n2Cc2ccccc2)n(C)c1=O,0.6,37,0.7,27,4
O=S(=O)(Nc1ccncc1Cl)c1ccccc1,0.3,70*,1.1,-9,11
CCN(C(=O)C1CCN(S(=O)(=O)c2cccc3nonc23)CC1)c1ccccc1,0.7,26,0.8,18,2
CCCCNC(=O)c1cc2c(=O)n3cccc(C)c3nc2n(Cc2ccncc2)c1=N,0.6,44,0.4,65*,4
COC(=O)c1ccc(NN=Nc2ccc(C)cc2)cc1,nt,nt,nt,nt,5
